697 NFkB inh: inhibitors of PMA/ionomycin-induced NF-kB reporter, 697 cells, primary screen, B-cell NF-kB inhibitor project, cell-based, luminescence, uHTS. 697 B-cell NF-kB luciferase reporter, 16 h. inhibition, % at 4 µM. hit rate 0.33% among 330,000. AID 435022, 2010; in the data active = inhibition above about 35%
Mdm2 MdmX PPI: inhibitors of human Mdm2-MdmX association, primary screen, cell-based, luminescence, split luciferase, SaOS-2, uHTS; Protein Mdm4 (Homo sapiens) + E3 ubiquitin-protein ligase Mdm2 (Homo sapiens), …; inhibition, % at 8 µM; hit rate 3% among 330,000; SaOS-2 split-luciferase Mdm2/MdmX complementation;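 active = inhibition of at least 50% at 8 µM in the primary screen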
Target sequence (O15151 whole entry, looked up): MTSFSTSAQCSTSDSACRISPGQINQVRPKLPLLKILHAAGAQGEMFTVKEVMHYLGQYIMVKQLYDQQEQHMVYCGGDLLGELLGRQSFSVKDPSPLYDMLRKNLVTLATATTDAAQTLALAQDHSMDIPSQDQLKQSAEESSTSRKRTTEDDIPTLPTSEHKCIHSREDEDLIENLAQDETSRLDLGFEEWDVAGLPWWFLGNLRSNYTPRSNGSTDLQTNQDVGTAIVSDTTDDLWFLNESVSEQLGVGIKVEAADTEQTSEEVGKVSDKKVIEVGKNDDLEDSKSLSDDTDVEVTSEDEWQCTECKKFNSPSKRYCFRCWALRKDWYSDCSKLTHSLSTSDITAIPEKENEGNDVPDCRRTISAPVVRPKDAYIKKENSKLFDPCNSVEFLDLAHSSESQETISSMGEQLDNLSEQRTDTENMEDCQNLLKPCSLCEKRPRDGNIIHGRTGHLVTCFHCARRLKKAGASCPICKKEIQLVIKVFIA
Target sequence (Q00987 whole entry, looked up): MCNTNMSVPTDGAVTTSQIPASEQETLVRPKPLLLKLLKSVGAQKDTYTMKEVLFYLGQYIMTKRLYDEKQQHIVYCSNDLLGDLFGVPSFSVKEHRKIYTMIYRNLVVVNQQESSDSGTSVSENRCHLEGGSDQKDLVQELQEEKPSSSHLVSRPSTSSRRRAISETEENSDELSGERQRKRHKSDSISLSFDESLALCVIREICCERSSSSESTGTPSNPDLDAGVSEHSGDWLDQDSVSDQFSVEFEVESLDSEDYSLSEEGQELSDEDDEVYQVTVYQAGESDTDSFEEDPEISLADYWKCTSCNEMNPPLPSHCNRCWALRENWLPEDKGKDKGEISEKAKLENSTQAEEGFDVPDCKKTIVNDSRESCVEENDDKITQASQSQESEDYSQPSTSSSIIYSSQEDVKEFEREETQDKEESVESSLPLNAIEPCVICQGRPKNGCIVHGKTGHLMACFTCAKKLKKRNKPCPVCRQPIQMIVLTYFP
Jurkat NFkB inh: inhibitors of induced NF-kB luciferase reporter, primary screen, TCR NF-kB activation inhibitor project, cell-based, luminescence, uHTS; Jurkat, PMA/ionomycin-induced NF-kB luciferase reporter; hit rate 0.53% among 330,000; inhibition, % at 4 µM; in the data active = inhibition above about 50%
KLF5 inhibitor: KLF5 expression inhibitors, primary screen, DLD-1 cells, luminescence; DLD-1 KLF5 promoter-luciferase reporter; inhibition, % at 5 µM; hit rate 0.23% among 290,000;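 active = inhibition above a per-plate limit of that plate's mean compound inhibition plus 3 SD, cut at about 60% in these data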;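 note: 0% = DMSO wells and 100% = LY294002 at 200 µM; higher means less KLF5 promoter-driven luciferase light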
Gli-Sufu block: Gli-Sufu pathway antagonists, primary screen, luciferase luminescence, Sufu-KO-LIGHT cells, uHTS | Sufu-KO-LIGHT fibroblasts, Gli luciferase reporter luminescence | inhibition, % at 5 µM | hit rate 0.74% among 340,000;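 active = inhibition above about 55%, limit read from the data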;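 note: 0% = DMSO-treated cells and 100% = wells with medium but no cells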
aSyn 5UTR inh: MLPCN primary screen, SNCA 5' untranslated region; alpha-synuclein 5'UTR reporter, inhibitor activity; inhibition, % (tested at 7.5 µM); hit rate 0.82% among 300,000; AID 1813, 2009; in the data active = inhibition above about 60%;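 note: H4 neuroglioblastoma cells stably carrying SNCA 5'UTR luciferase fusion; 0% = DMSO wells and 100% = positive control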
Mdm2 MdmX conf: Mdm2-MdmX complex disruptors, retested hits, confirmation, luminescence, single concentration; shares compounds with Mdm2 MdmX PPI; Mdm2-MdmX binding, luminescent assay; inhibition, % at 8 µM; hit rate 55% among 10,000; AID 489028, 2010; in the data active = inhibition above about 40%
Full FLuc ctr: full-length luciferase signal inhibition, confirmation, counter-screen for Mdm2/MdmX interaction inhibitor project, cell-based, single concentration, SaOS-2; shares compounds with Mdm2 MdmX PPI; SaOS-2 full-length luciferase counterscreen, luminescence; inhibition, % at 8 µM; hit rate 77% among 6,200;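 active = mean inhibition at 8 µM reaching about 37%, which flags the compound as non-specific, limit read from the data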;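 note: p53-null SaOS-2 cells with luciferase driven by a doxycycline-inducible promoter; compound on cells about two nights before reading with doxycycline added after day one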
Active calls of the source: *. Most compounds without a hit are left out; they make up all but 4.1% or so of the library.

What do the screens show for `O=S(=O)(c1cccc(NC(=S)N2CCN(c3cccc(Cl)c3)CC2)c1)C(F)F`?
697 NFkB inh: 1.6; Mdm2 MdmX PPI: 52.0*; Jurkat NFkB inh: 3.3; KLF5 inhibitor: -24.2; Gli-Sufu block: 9.1; aSyn 5UTR inh: 18.0; Mdm2 MdmX conf: 14.7

What do the screens show for `CCOc1cc(CNCCO)cc(Br)c1OCc1ccccc1Cl`?
697 NFkB inh: -11.6; Mdm2 MdmX PPI: 68.4*; Jurkat NFkB inh: 38.5; KLF5 inhibitor: -1.3; Gli-Sufu block: 13.1; aSyn 5UTR inh: -7.6; Mdm2 MdmX conf: 34.5

How did COc1ccc(CNC(=O)CSCc2ccccc2Cl)cc1 do in these assays?
697 NFkB inh: -20.2; Mdm2 MdmX PPI: -11.9; Jurkat NFkB inh: 2.5; KLF5 inhibitor: 9.0; Gli-Sufu block: -16.0; aSyn 5UTR inh: -61.7

What do the screens show for `COc1ccc(C2c3c(ncn(CCN4CCOCC4)c3=N)Oc3ccc4ccccc4c32)cc1` (stereo not given)?
697 NFkB inh: -20.4; Mdm2 MdmX PPI: 70.6*; Jurkat NFkB inh: -8.4; KLF5 inhibitor: -0.4; Gli-Sufu block: 25.3; aSyn 5UTR inh: -17.3; Mdm2 MdmX conf: 55.1*; Full FLuc ctr: 64.6*

Results for CN(C)S(=O)(=O)c1cccc(NC(=O)c2cc(-c3cccs3)nn2-c2cccc(Cl)c2)c1 ?
697 NFkB inh: 5.7; Mdm2 MdmX PPI: 50.5*; Jurkat NFkB inh: 26.8; KLF5 inhibitor: -32.1; Gli-Sufu block: 0.6; aSyn 5UTR inh: 17.3; Mdm2 MdmX conf: 57.5*; Full FLuc ctr: 64.8*

How did O=C(CN1C(=O)COc2ccccc21)NCCCN1CCOCC1 do in these assays?
697 NFkB inh: -6.1; Mdm2 MdmX PPI: -14.9; Jurkat NFkB inh: -7.7; KLF5 inhibitor: -10.4; Gli-Sufu block: 12.9; aSyn 5UTR inh: 10.3

What do the screens show for `CN(C)CCn1cnc2c(c1=N)C(c1ccccc1)c1ccc3ccccc3c1O2` (stereo not given)?
697 NFkB inh: -19.4; Mdm2 MdmX PPI: 98.0*; Jurkat NFkB inh: 18.3; KLF5 inhibitor: -13.2; Gli-Sufu block: 14.9; aSyn 5UTR inh: 90.4*; Mdm2 MdmX conf: 70.8*; Full FLuc ctr: 40.4*

What do the screens show for `Oc1ccc(CN2CCN(c3ccccc3)CC2)c2cccnc12`?
697 NFkB inh: -24.8; Mdm2 MdmX PPI: 78.3*; Jurkat NFkB inh: 4.3; KLF5 inhibitor: -1.3; Gli-Sufu block: 12.1; aSyn 5UTR inh: 79.5*; Mdm2 MdmX conf: 65.5*; Full FLuc ctr: 66.7*

Results for O=C(NCCC1CCCCN1S(=O)(=O)c1cccs1)C(=O)Nc1ccccc1 (stereo not given) ?
697 NFkB inh: -6.5; Mdm2 MdmX PPI: 2.4; Jurkat NFkB inh: -5.2; Gli-Sufu block: -3.9; aSyn 5UTR inh: -26.5

Results for Cc1ccccc1Nc1nc(N)nc(CCl)n1 ?
697 NFkB inh: -9.6; Mdm2 MdmX PPI: 93.6*; Jurkat NFkB inh: 38.2; KLF5 inhibitor: -8.2; Gli-Sufu block: 4.8; aSyn 5UTR inh: -4.9; Mdm2 MdmX conf: 91.2*; Full FLuc ctr: 40.1*

Results for Cc1onc(-c2ccccc2Cl)c1C(=O)Oc1cccc2cccnc12 ?
697 NFkB inh: -10.0; Mdm2 MdmX PPI: 18.8; Jurkat NFkB inh: 4.4; KLF5 inhibitor: -18.3; Gli-Sufu block: 12.4; aSyn 5UTR inh: 33.8

How did Cc1nc2ccc(Br)cn2c1C(=O)N/N=C\c1ccc(C(C)C)cc1 do in these assays?
697 NFkB inh: -54.3; Mdm2 MdmX PPI: 57.4*; Jurkat NFkB inh: 15.6; KLF5 inhibitor: 19.1; Gli-Sufu block: -0.8; aSyn 5UTR inh: -8.7; Mdm2 MdmX conf: 47.6*; Full FLuc ctr: 63.9*

How did CC1(C)CC(NC(=O)c2sc3cc(Cl)ccc3c2Cl)CC(C)(C)N1 do in these assays?
697 NFkB inh: 2.9; Mdm2 MdmX PPI: 87.4*; Jurkat NFkB inh: 27.1; KLF5 inhibitor: -5.6; Gli-Sufu block: 32.8; aSyn 5UTR inh: 34.9; Mdm2 MdmX conf: 62.5*; Full FLuc ctr: 46.3*

What do the screens show for `O=[N+]([O-])c1ccc2c(c1)C(O)n1nc(-c3ccc(Cl)cc3Cl)nc1S2` (stereo not given)?
697 NFkB inh: 4.1; Mdm2 MdmX PPI: 50.0; Jurkat NFkB inh: 5.0; KLF5 inhibitor: -5.5; Gli-Sufu block: 0.8; aSyn 5UTR inh: -18.4; Mdm2 MdmX conf: 54.3*; Full FLuc ctr: 101.8*

How did CC(Nc1nc(-c2ccc(F)cc2)cs1)c1nc2cc(C(F)(F)F)ccc2n1CCCO (stereo not given) do in these assays?
697 NFkB inh: -19.6; Mdm2 MdmX PPI: 30.0; Jurkat NFkB inh: 2.9; Gli-Sufu block: 14.7; aSyn 5UTR inh: -5.1

How did Cc1ccnc(NC(=O)c2cc3c(=O)oc4ccc(C)cc4c3s2)c1 do in these assays?
697 NFkB inh: 31.1; Mdm2 MdmX PPI: 70.3*; Jurkat NFkB inh: 5.4; KLF5 inhibitor: -28.1; Gli-Sufu block: 6.3; aSyn 5UTR inh: -43.1; Mdm2 MdmX conf: 38.1; Full FLuc ctr: 73.7*

Results for COc1ccccc1NCC(=O)N/N=C/c1cccnc1 ?
697 NFkB inh: 15.3; Mdm2 MdmX PPI: 0.0; Jurkat NFkB inh: 5.1; KLF5 inhibitor: -29.0; Gli-Sufu block: 21.1; aSyn 5UTR inh: 4.6

Results for N#CCCN(CCN1CCCC1)S(=O)(=O)c1ccc(-c2ccc([N+](=O)[O-])cc2)cc1 ?
697 NFkB inh: 2.1; Mdm2 MdmX PPI: 7.6; Jurkat NFkB inh: -15.0; KLF5 inhibitor: -33.7; Gli-Sufu block: 10.0; aSyn 5UTR inh: 6.9

Results for Cn1nc(C(=O)Nc2cccc(S(=O)(=O)N3CCCC3)c2)c2ccccc2c1=O ?
697 NFkB inh: -6.6; Mdm2 MdmX PPI: 53.6*; Jurkat NFkB inh: -2.1; Gli-Sufu block: 10.7; Mdm2 MdmX conf: 2.1

What do the screens show for `CC(C)OC(=O)c1c2nc3ccccc3nc2n2c1[nH]c(=O)c1ccccc12`?
697 NFkB inh: 24.9; Mdm2 MdmX PPI: 59.5*; Jurkat NFkB inh: 16.1; KLF5 inhibitor: 3.2; aSyn 5UTR inh: 29.3; Mdm2 MdmX conf: 32.9; Full FLuc ctr: 47.8*

How did O=C(Nc1nc2ccccc2n1CCN1CCOCC1)c1cn(-c2ccccc2)nc1-c1ccccc1 do in these assays?
697 NFkB inh: -60.5; Mdm2 MdmX PPI: 50.9*; Jurkat NFkB inh: -33.9; KLF5 inhibitor: -3.6; Gli-Sufu block: 7.9; aSyn 5UTR inh: 82.8*; Mdm2 MdmX conf: 22.4

What do the screens show for `O=C(NCCCN1CCOCC1)C(=O)N/N=C/c1c(Cl)cccc1Cl`?
697 NFkB inh: 17.8; Mdm2 MdmX PPI: 0.4; Jurkat NFkB inh: 7.6; KLF5 inhibitor: -42.4; Gli-Sufu block: -6.4; aSyn 5UTR inh: -5.6

Screens from PubChem BioAssay.
